The sample as a whole holds a higher share of hits than the screen did.
NS1 function inh – blocks influenza NS1 protein function | 0.4% of 270,000 active | AID 2326 | Potency, µM (titrated, usually from 46.1 µM); calls by dose curve; note: actives are rising curves; nearly all actives have a fitted effect of over 50% in size
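S. cerevisiae expressing influenza A NS1, grown in glucose, washed, then diluted 1:100 into pH 6.0 -URA galactose medium with 23 nl compound. Growth recovery read as OD600; NS1-free strain serves as control.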
Shiga toxin inh – inhibitors of Shiga toxin in Vero cells; Vero cells, Shiga toxin protein synthesis inhibition reporter; inhibition, % at 38.7 µM; 9.2% of 290,000 active; AID 2315; in the data active = inhibition mostly above about 28%, no sharp cut-off; inactive = mostly below about 43%
Tb PYK inh – blocks Trypanosoma brucei pyruvate kinase; TbPYK enzyme, Kinase-Glo Plus ATP luminescence, 45 min; Potency, µM (highest dose often 76.8 µM), actives largely listed as inhibitors; 0.12% of 410,000 active; note: nearly all actives have a fitted effect of over 50% in size
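Enzyme and substrate buffer are dispensed first and compound is pin-transferred. ADP at 130 uM final then starts the reaction, which runs 45 min at room temperature. Detection reagent is added for 10 min before luminescence is imaged.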
SARS PLP yeast – blocks SARS-CoV papain-like protease in a yeast assay; S. cerevisiae expressing SARS-CoV PLpro, growth rescue; Potency, µM (doses to about 32.9 µM), most hits filed as activators; 0.19% of 330,000 active; AID 485353; calls by dose curve; note: nearly all actives have a fitted effect of over 55% in size
LmPK inhibitor – inhibitors of Leishmania mexicana pyruvate kinase | AID 1721 | Potency, µM (titrated, usually from 57.5 µM), hits mostly inhibitors | 0.37% of 290,000 active | Q27686 | purified LmPK, Kinase-Glo ATP luminescence, 1 h
Target sequence (Q27686 whole entry, looked up): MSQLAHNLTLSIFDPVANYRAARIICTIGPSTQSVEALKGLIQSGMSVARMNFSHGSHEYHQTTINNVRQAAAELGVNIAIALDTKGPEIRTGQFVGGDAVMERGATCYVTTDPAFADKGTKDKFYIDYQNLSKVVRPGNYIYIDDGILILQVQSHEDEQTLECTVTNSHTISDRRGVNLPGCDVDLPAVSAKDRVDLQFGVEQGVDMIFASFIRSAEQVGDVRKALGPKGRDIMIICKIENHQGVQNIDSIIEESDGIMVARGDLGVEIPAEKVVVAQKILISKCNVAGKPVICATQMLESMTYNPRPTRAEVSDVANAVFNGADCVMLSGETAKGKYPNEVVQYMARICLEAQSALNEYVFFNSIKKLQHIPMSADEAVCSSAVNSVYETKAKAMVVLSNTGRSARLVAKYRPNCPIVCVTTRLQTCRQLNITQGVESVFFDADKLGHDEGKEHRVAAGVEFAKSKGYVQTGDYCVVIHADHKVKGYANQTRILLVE
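Purified LmPK (0.1 nM) with 0.5 mM PEP and 0.1 mM ADP in imidazole buffer pH 7.2 with MgCl2/KCl, 1 h at room temperature. ATP formed was read by luciferase luminescence and normalized to no-enzyme and uninhibited controls.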
Cycloheximide cs – affects cycloheximide protein synthesis inhibition readout, counter-screen. max response, %. 12% of 300,000 active. cell reporter, cycloheximide protein synthesis inhibition counterscreen. AID 2314; in the data active = max response mostly above about 13%, no sharp cut-off; inactive = mostly below about 14%; note: read at 38.3 µM for the half of the compounds with a filed dose
Large screens that a line does not name were inactive. Unless noted, calls come from the whole dose curve; as a rule, active = well fitted curve in the direction sought with a large enough effect; inconclusive = small, poorly fitted or top-dose-only effect, or another doubt; inactive = no such curve, though single readings can be large; an effect the other way counts as inactive or inconclusive.

CC(C)C[C@@H]1Cc2[nH][nH]c(=O)c2[C@H](C)O1	none (no result: NS1 function inh, Shiga toxin inh, SARS PLP yeast, LmPK inhibitor, Cycloheximide cs)
Cc1cc(=O)n2[nH]c(SCc3c(F)cccc3Cl)nc2n1	none (no result: NS1 function inh, Shiga toxin inh, SARS PLP yeast, LmPK inhibitor, Cycloheximide cs)
C/C(CC(=O)Nc1ccc(Cl)cc1Cl)=N\NC(=O)c1cnccn1	Shiga toxin inh 59, Cycloheximide cs 32
COc1cccc(Sc2nc(-c3ccccc3)ncc2S(C)(=O)=O)c1	Shiga toxin inh 50, Cycloheximide cs 31
O=C(COC(=O)Cc1ccccc1)Nc1ccc(Cl)cn1	none (no result: NS1 function inh)
CCc1cccc(C)c1NC(=O)Cn1cnc2c1c(=O)n(C)c(=O)n2C	none (no result: NS1 function inh, Shiga toxin inh, SARS PLP yeast, LmPK inhibitor, Cycloheximide cs)
Cc1ccc(CC(=O)Nc2ccc(Cl)cn2)cc1	Shiga toxin inh 70, Cycloheximide cs 41
Cc1cc(C)cc(NC(=O)C2CCN(C(=O)c3cccs3)CC2)c1	none
CCn1nnc2cc(C(=O)Nc3ccc(Br)cc3F)ccc21	none (no result: NS1 function inh, Shiga toxin inh, SARS PLP yeast, LmPK inhibitor, Cycloheximide cs)
CCOc1ccc2nc(SC3CC(=O)N(c4ccc(C)cc4)C3=O)sc2c1 (configuration not stated)	none
CCCOc1cccc(C(=O)Nc2ccc(Br)cc2F)c1	Shiga toxin inh 68, Cycloheximide cs 42
COc1ccc2ccccc2c1/C=N/NC(=O)c1cccc(Br)c1	none
CCOc1ccc(CNC(=O)c2ccc(CSc3nc4ccncc4n3Cc3ccc(F)cc3)cc2)cc1	none (no result: NS1 function inh, Shiga toxin inh, SARS PLP yeast, LmPK inhibitor, Cycloheximide cs)
COC(=O)c1ccc(CSc2nc3ccccc3c(=O)n2Cc2ccco2)o1	Cycloheximide cs 15.9
Clc1ccc(-c2cc(CN3CCOCC3)no2)cc1	Shiga toxin inh 118, Cycloheximide cs 54
CCN(CC(=O)Nc1ccc2c(c1)OCCO2)S(=O)(=O)c1cccs1	NS1 function inh inconclusive, Shiga toxin inh 52, Cycloheximide cs 28
Cc1ccc(CNC(=O)C2CCN(S(=O)(=O)c3cn(C)cn3)CC2)cc1	none (no result: NS1 function inh, Shiga toxin inh, SARS PLP yeast, LmPK inhibitor, Cycloheximide cs)
Cc1cccc(/C(N)=N/OC(=O)c2ccc(F)cc2)c1	Shiga toxin inh 86, Tb PYK inh inconclusive, LmPK inhibitor 4.5µM, Cycloheximide cs 73
CCCCN1CCc2nc(N3CCN(c4ncccn4)CC3)ncc2C1	none (no result: NS1 function inh, Shiga toxin inh, SARS PLP yeast, LmPK inhibitor, Cycloheximide cs)
CC(C)(C)c1ccc(/C=N/Nc2cccc(C(=O)O)c2)cc1	Shiga toxin inh active, Cycloheximide cs 104 (no result: NS1 function inh)
CCC(C)NC(=O)c1cnn(-c2cccc(F)c2)c1-n1cccc1 (configuration not stated)	none (no result: NS1 function inh, Shiga toxin inh, SARS PLP yeast, LmPK inhibitor, Cycloheximide cs)
CCNC(=O)C1(C)CCCN(C(=O)c2cccc(C)c2C)C1 (configuration not stated)	none (no result: NS1 function inh, Shiga toxin inh, SARS PLP yeast, LmPK inhibitor, Cycloheximide cs)
COc1ccc(-n2nc(C(=O)NCC(=O)N3CCN(c4ccccc4F)CC3)c3ccccc3c2=O)cc1OC	Cycloheximide cs 25
CN(C)S(=O)(=O)c1ccc(C(=O)Nc2nc3ccccc3[nH]2)cc1	Shiga toxin inh 80, Cycloheximide cs 36 (no result: NS1 function inh)
O=C(Cc1c(F)cccc1Cl)NC1=NCCS1	Cycloheximide cs 20 (no result: NS1 function inh)
Cc1cc(C)c(C#N)c(SCc2nnc(-c3ccccc3[N+](=O)[O-])o2)n1	Shiga toxin inh 70, Cycloheximide cs 47
CC(C)=CC(=O)OCc1cc([N+](=O)[O-])cc2c1OCOC2	Shiga toxin inh 87.7, Cycloheximide cs 64.7 (no result: NS1 function inh)
Cc1ccc(C(=O)Nc2nc3c(s2)CCCC3)o1	LmPK inhibitor 25.1µM
CC(C)C(OC(=O)c1cc2c(s1)CCCCC2)C(=O)NC(N)=O (configuration not stated)	none
O=C(N/N=C/c1ccc(OC(=O)c2ccc3c(c2)OCO3)cc1)c1cncc(Br)c1	none
Oc1ccc(/C=C/c2cnccn2)cc1	Shiga toxin inh 93.6, Cycloheximide cs 34.3
O=C(NCc1cccc(C(F)(F)F)c1)c1ccc2c(c1)OCO2	Cycloheximide cs 10
COc1ccc(N=CC2=C(O)c3ccccc3C2=O)c(OC)c1	Tb PYK inh inconclusive, LmPK inhibitor inconclusive, Cycloheximide cs 26
CC[C@@H](C)[C@@H](C(=O)N1CCNCC1)n1cc(CCC(=O)O)nn1	none
Cc1cc(C(=O)CN2C(=O)NC(CC(C)C)C2=O)c(C)n1-c1ccccc1F (configuration not stated)	Shiga toxin inh 158.7, Cycloheximide cs 47.2 (no result: NS1 function inh)
CCOc1cc(Br)c(COc2ccc(C)nc2[N+](=O)[O-])cc1OCC	none
Cc1cc(C)c(C#N)c(SCc2ccccc2[N+](=O)[O-])n1	none
CN(C)S(=O)(=O)c1ccc(C(=O)Nc2nc(-c3cc4ccccc4o3)cs2)cc1	none
COc1ccc(CNC(=O)Cn2ncn3nc(-c4cccs4)cc3c2=O)cc1	none (no result: NS1 function inh, Shiga toxin inh, SARS PLP yeast, LmPK inhibitor, Cycloheximide cs)
CN(C)S(=O)(=O)c1ccc(C(=O)Nc2ccc3c(c2)CCC3)cc1	Shiga toxin inh 33, Cycloheximide cs 29
CNC1C(O)C(OC2C(N)CC(N)C(OC3OC(CN)=CCC3N)C2O)OCC1(C)O (configuration not stated)	none (no result: NS1 function inh, Shiga toxin inh, SARS PLP yeast, LmPK inhibitor, Cycloheximide cs)
Cc1cccc(Oc2coc3cc(O)ccc3c2=O)c1	Shiga toxin inh 49, Cycloheximide cs 31
CC(C)C(NC(=O)c1ccccc1F)C(=O)OCC(=O)c1ccc(F)cc1 (configuration not stated)	Shiga toxin inh 93.7, Cycloheximide cs 61.5
O=C(O)/C=C/c1ccccc1	none (no result: NS1 function inh, Shiga toxin inh, SARS PLP yeast, LmPK inhibitor, Cycloheximide cs)
O=C(CN1CCN(C(=O)c2ccco2)CC1)Nc1ccc2c(c1)OCCO2	Shiga toxin inh 90.8, Cycloheximide cs 27.2
Fc1ccc(-c2csc(-c3ccccn3)n2)cc1F	Shiga toxin inh 175, Cycloheximide cs 46 (no result: NS1 function inh)
NC(N)=Nc1ccc(-c2ccc(N=C(N)N)cc2)cc1	none (no result: Shiga toxin inh, Tb PYK inh, SARS PLP yeast, LmPK inhibitor, Cycloheximide cs)
O=C(/C=C/c1ccccc1F)c1ccoc1	Shiga toxin inh 123, Cycloheximide cs 26
O=C1C(c2c(O)[nH]c3ccccc23)=Nc2ccccc21	LmPK inhibitor inconclusive (no result: NS1 function inh)
Nc1nc(COc2ccc3ccccc3c2)cs1	Shiga toxin inh 116, Cycloheximide cs 60 (no result: SARS PLP yeast)
COc1ccc(OC)c(C2=Nn3c(nnc3-c3cccc(OC)c3OC)SC2)c1	none (no result: NS1 function inh, Tb PYK inh, SARS PLP yeast, LmPK inhibitor)
